# From PubChem BioAssay AID1347422 (Sanford-Burnham Center for Chemical Genomics, 2020)
# Over roughly 1,000 compounds, “thermal shift dTm” has its median near 0.19; the highest 2% begin near 1.7. For the sample, the highest values were picked, then their nearest neighbours and some compounds at random. Activity calls are given as the source filed them.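 How the source made its calls: active means mean rise in melting temperature of at least 1 degC over same-plate control wells; inactive means below that, where a call was filed.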
# Target: Sulfhydryl oxidase 1 (Homo sapiens) (UniProt O00391)
# Assay: ligand-induced melting shift of human QSOX1 – biophysical, protein thermal shift, single concentration, QSOX1 inhibitor project, confirmation (AID 1347422);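 further: dTm is compound Tm minus mean Tm of DMSO-only wells on that plate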
# Conditions: recombinant hQSOX1 thermal shift, Sypro Orange, at 25 µM, stronger effect = higher value
# Sequence of Sulfhydryl oxidase 1 (Homo sapiens) (O00391 whole entry, looked up): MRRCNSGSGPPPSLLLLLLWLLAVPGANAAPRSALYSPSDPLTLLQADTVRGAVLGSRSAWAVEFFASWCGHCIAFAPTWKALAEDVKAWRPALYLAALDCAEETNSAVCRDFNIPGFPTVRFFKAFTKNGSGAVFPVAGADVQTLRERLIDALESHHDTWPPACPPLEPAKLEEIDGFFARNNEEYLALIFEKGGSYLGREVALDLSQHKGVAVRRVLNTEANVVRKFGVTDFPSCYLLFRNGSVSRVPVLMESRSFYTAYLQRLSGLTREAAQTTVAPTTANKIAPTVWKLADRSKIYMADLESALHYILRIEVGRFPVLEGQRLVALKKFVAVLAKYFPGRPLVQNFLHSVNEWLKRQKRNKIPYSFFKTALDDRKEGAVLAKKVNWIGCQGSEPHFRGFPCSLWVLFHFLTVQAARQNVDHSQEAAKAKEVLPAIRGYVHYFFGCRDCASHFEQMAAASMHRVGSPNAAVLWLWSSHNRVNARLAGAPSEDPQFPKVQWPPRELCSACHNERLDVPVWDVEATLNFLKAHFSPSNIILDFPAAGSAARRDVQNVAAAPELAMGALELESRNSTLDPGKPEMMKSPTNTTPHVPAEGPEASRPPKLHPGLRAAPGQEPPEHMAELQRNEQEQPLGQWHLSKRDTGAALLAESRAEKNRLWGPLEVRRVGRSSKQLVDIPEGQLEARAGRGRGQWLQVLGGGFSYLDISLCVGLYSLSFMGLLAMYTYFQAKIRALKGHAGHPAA
row,SMILES,thermal shift dTm
1,COc1ccc(-c2nnc(Nc3ccc(O)cc3)c3ccccc23)cc1,0.15 °C
2,Cc1ccc(NC(=O)N2CCC(Cc3ccccc3)CC2)cc1,0.07 °C
3,Cc1oc(-c2ccccc2NS(C)(=O)=O)nc1CN(C)Cc1ccc(OC(F)F)cc1,0.18 °C
4,O=C(Nc1ccc(Cl)cc1)Nc1cccc(C(=O)NCc2ccco2)c1,3.11 °C (active)
5,N#Cc1nc(/C=C/c2cccs2)oc1NCCc1ccccc1,-37.7 °C (inactive)
6,Cc1ccc(NC(=O)NCc2nc(-c3ccccc3Cl)no2)cc1,0.2 °C
7,COc1ccc(OC)c(NC(=O)Nc2cccc(NC(C)=O)c2)c1,1.91 °C (active)
8,CCOc1ccc(/C=C/C(=O)Nc2ccc(OC)cc2OC)cc1,0.02 °C
9,Fc1ccc(-c2nc(-c3cccs3)c(-c3cccs3)[nH]2)cc1,3.34 °C (active)
10,O=C(Nc1cccc(OCc2ccccc2)c1)c1ccco1,0.23 °C
11,C=CCN1C(=O)C(c2c(C)[nH]c3ccccc23)(c2c(C)[nH]c3ccccc23)c2ccccc21,1.05 °C (active)
12,O/N=C/c1cc(Cl)ccc1OCc1ccc(F)cc1,0.34 °C
13,CCCC(=O)NC(c1ccccc1OC)c1c(OC(=O)COc2ccccc2)ccc2ccccc12 (stereo not given),-0.13 °C (inactive)
14,NC(=O)c1ccc(-c2ccc3[nH]ccc3c2)nc1,0.79 °C
15,O=C(CN(c1ccccc1F)S(=O)(=O)c1ccccc1)Nc1ccc(F)cc1F,-0.03 °C (inactive)
16,COc1ccccc1C(=O)NC(=S)Nc1ccc(NC(=O)C(C)C)cc1,0.11 °C
17,COc1ccc(NC(=O)c2ccoc2)cc1Cl,0.23 °C
18,COc1ccc(C(=O)Nc2ccc(NC(C)=O)cc2)cc1C,1.48 °C (active)
19,CC(=O)Nc1cccc(NC(=O)c2cccc(NC(=O)c3ccco3)c2)c1,0.37 °C
20,CCOc1ccc(C(=O)Nc2cc(C)ccn2)cc1[N+](=O)[O-],0.43 °C
21,Cc1ccc(-n2[nH]c(CSc3nnnn3-c3ccccc3)cc2=O)cc1,0.43 °C
22,O=S1(=O)CC2C(C1)N(c1cccc(C(F)(F)F)c1)C(=S)N2c1ccccc1 (stereo not given),-0.16 °C (inactive)

row,SMILES,thermal shift dTm
1,O=c1[nH]c(SCc2ccc(Cl)c(Cl)c2)nc2ccccc12,0.11 °C
2,c1ccc(COc2ccc(-c3noc(-c4ccccn4)n3)cc2)cc1,0.01 °C
3,COc1ccc2[nH]cc(CCNC(=O)c3ccc(OC(C)=O)cc3)c2c1,0.81 °C
4,O=C(Nc1ccc(Cl)cc1)Nc1ccccc1OC(F)F,0.25 °C
5,O=S(=O)(c1cccs1)N1CCC(CO)(Cc2ccc(Cl)cc2)CC1,0.18 °C
6,Cc1ncc(CNc2ccc(-c3nc4ccccc4[nH]3)cc2)cn1,0.14 °C
7,CCC(=O)c1ccc(OCC(=O)Nc2ccc(NC(C)=O)cc2)cc1,-0.03 °C (inactive)
8,COc1ccc(C(=O)Nc2nc(-c3cc(OC)ccc3OC)c(C)s2)cc1,2.73 °C (active)
9,CCCCC1=NN2C(=N)/C(=C/c3ccc(Cl)cc3Cl)C(=O)N=C2S1,0.11 °C
10,CC(=O)Nc1ccc(NC(=O)c2nnn(-c3cccc(Cl)c3)c2N)cc1,0.55 °C
11,Cc1ccc2[nH]cc(CCNC(=O)c3ccccc3Cl)c2c1,-0.13 °C (inactive)
12,Cc1ccc(C(=O)Nc2nc(-c3ccccc3)c(C)s2)s1,0.01 °C
13,CCCC(=O)Nc1cccc(NC(=O)/C=C/c2ccc(Cl)cc2)c1,-31.6 °C (inactive)
14,CCOc1ccc2nc(NC(=O)CCCCC(=O)O)sc2c1,-0.04 °C (inactive)
15,Cc1cc(C)nc(NS(=O)(=O)c2ccc(NC(=O)c3cccs3)cc2)n1,2.92 °C (active)
16,CCCN(CC1CC1)C(=O)c1cc(COc2ccc(OC)cc2Cl)on1,0.09 °C
17,COc1cccc(C(=O)Nc2nc3ccc(Cl)cc3s2)c1,0.62 °C
18,COc1ccc2[nH]cc(CCNC(=O)c3cccc(Cl)c3)c2c1,1.74 °C (active)
19,O=C(Nc1n[nH]c(-c2ccccc2)n1)N1CCC2(C=Cc3ccccc32)CC1,0.09 °C
20,O=C(Nc1cccc(Br)c1)C1C2C3CCC(C3)C12 (stereo not given),0.21 °C
21,O=C(NC(=S)Nc1cccc(Cl)c1N1CCOCC1)c1cccs1,-0.04 °C (inactive)
22,c1csc(-c2nc(-c3cccs3)c(-c3cccs3)[nH]2)c1,0.06 °C

row,SMILES,thermal shift dTm
1,Oc1ccccc1C=Nc1ccc(Cc2ccc(N=Cc3ccccc3O)c(O)c2)cc1O,0.01 °C
2,COc1ccc(NC(=O)Nc2cccnc2)cc1,0.28 °C
3,CC1=Nc2ccccc2/C1=C/c1c(O)n(Cc2ccco2)c(=O)[nH]c1=O,0.93 °C
4,CC(=O)Nc1ccc(C(=O)CSc2ccc3ccccc3n2)cc1,1.22 °C (active)
5,C(=C\c1nnc(-c2ccccc2)o1)/c1cc2ccccc2o1,0.18 °C
6,O=S(=O)(NCCSC1CCCCC1)c1ccc(Cl)cc1,0.11 °C
7,Cc1cc(C(=O)OCC(=O)Nc2ccc(Cl)cc2)c2ccccc2n1,-0.03 °C (inactive)
8,CCc1ccc(C(=O)Nc2cccc(NC(=O)c3ccco3)c2)cc1,2.18 °C (active)
9,O=C(NC1CC(=O)N(Cc2cccc3ccccc23)C1)C(=O)c1ccccc1 (stereo not given),0.23 °C
10,Cc1cc(N(C)C)nc(N2CCN(C(=O)Nc3cccc(F)c3)CC2)n1,-0.08 °C (inactive)
11,COc1ccc(OC)c(-c2nc(NC(=O)c3ccccc3OC)sc2C)c1,-7.06 °C (inactive)
12,O=C(/C=C/c1ccco1)NCc1cccc(CNC(=O)/C=C/c2ccco2)c1,1.04 °C (active)
13,CC(=O)Nc1ccc(NC(=O)CCc2nc(-c3ccccc3)no2)cc1,0.14 °C
14,O=C(CCc1ccccc1)Nc1cccc(-c2nc3ccccc3s2)c1,0.59 °C
15,CC1CCc2c(sc3ncn(CC(=O)Nc4ccccc4F)c(=O)c23)C1 (stereo not given),0.26 °C
16,O=C(Nc1nccs1)c1ccccc1OCc1ccccc1,0.37 °C
17,Cc1cc2ncn(CCCOc3ccc(Cl)cc3)c2cc1C,0.11 °C
18,COc1cccc(C(=O)NCCc2c[nH]c3ccc(C)cc23)c1,0.07 °C
19,COc1ccc(Cl)cc1Nc1nc(-c2ccccn2)cs1,0.1 °C
20,Cc1ccccc1COc1ccc(Br)cc1/C=C1/N=C(c2ccco2)OC1=O,0.82 °C
21,CCSC1=N/C(=C\c2ccc(-c3cccc(Cl)c3)o2)C(=O)S1,0.25 °C
22,NC(=O)c1ccc(NC(=O)c2cccc(C(F)(F)F)c2)cc1,0.7 °C

row,SMILES,thermal shift dTm
1,CC(=O)Nc1cccc(NC(=O)COc2ccc(F)cc2Cl)c1,0 °C (inactive)
2,CCCn1c(=O)[nH]c(=O)c2c(-c3cccc4ccccc34)ccnc21,0.25 °C
3,CCC(c1ccc(OC)cc1)N(CC)C(=O)Nc1ccccc1 (stereo not given),0.14 °C
4,COc1cc(-c2cccc(-c3ccn[nH]3)c2)ccc1NC(C)=O,0.14 °C
5,O=C(C#Cc1ccccc1)Nc1ccc2c(c1)OCCO2,0.24 °C
6,Cc1ccc(-c2cc(-c3ccc(F)cc3)n[nH]2)c(O)c1,1.84 °C (active)
7,CCOc1ccc(NC(=O)Nc2cc(OC)c(OC)c(OC)c2)cc1,1.64 °C (active)
8,COc1ccc(Cl)cc1NC(=S)Nc1c(C)nn(Cc2c(F)cccc2Cl)c1C,0.81 °C
9,Cc1sc(NC(=O)C#Cc2ccccc2)c(C(N)=O)c1C,0.33 °C
10,COc1ccc(NC(=O)Nc2cccc(Cn3cc(Cl)cn3)c2)cc1,2.14 °C (active)
11,O=C(Nc1cccc(-c2noc(CCc3ccccc3)n2)c1)c1cccs1,0.1 °C
12,O=C(NCc1ccc(Cl)c(Cl)c1)c1ccc(Br)cc1,-0.13 °C (inactive)
13,COC(=O)C1=C(C)N(c2ccc(Cl)cc2)C(=O)/C1=C\c1ccco1,0.01 °C
14,CN(C(=O)Nc1ccc(F)cc1)c1ccccc1,-1.43 °C (inactive)
15,O=C(Nc1nccs1)c1ccc(-c2cccc(Cl)c2Cl)o1,0.19 °C
16,COc1ccc(C)cc1NC(=O)Nc1ccc(NC(C)=O)cc1,0.57 °C
17,Cc1ccc(NC(=O)C(C)Sc2nc3c(c(=O)[nH]2)CCCC3)cc1Cl (stereo not given),0.01 °C
18,O=C(Nc1nc(-c2ccccc2)ns1)N1CCOc2ccc(Cl)cc2C1,0.23 °C
19,O=C(COc1ccc(Cl)cc1)NCCSCc1ccc(Cl)c(Cl)c1,0.11 °C
20,O=C(Nc1ccc(C(F)(F)F)cc1Cl)c1cc([N+](=O)[O-])[nH]n1,1.73 °C (active)
21,Cc1ccc2cccc(OCCCCOc3ccccc3I)c2n1,0.77 °C
22,CCOc1ccc(NC(=S)N2CCC(C(N)=O)CC2)cc1,-0.13 °C (inactive)

row,SMILES,thermal shift dTm
1,COC(=O)c1cccc(NC(=O)c2ccc(Cl)s2)c1,0.04 °C
2,Clc1cccc(-c2cn3ccccc3n2)c1,0.71 °C
3,CCc1ccc2c(c1)C(OC(C)=O)C(C)(C)C(c1cccc(Br)c1)N2 (stereo not given),0.44 °C
4,c1cc(NCc2ccc3c(c2)OCO3)cc(-c2nc3ccccc3[nH]2)c1,2.39 °C (active)
5,CCN(CC)c1ccc2cc(-c3nc4ccccc4o3)c(=O)oc2c1,0.15 °C
6,O=C(Nc1ccccc1C(=O)O)c1cccc(S(=O)(=O)Nc2ccccc2)c1,1.23 °C (active)
7,O=c1c2ccccc2ncn1CCCOc1ccc2ccccc2c1Br,0.11 °C
8,CC(=O)Nc1ccc(NC(=O)c2cc3ccccc3o2)cc1,1.73 °C (active)
9,Cc1ccc(-c2noc(CNC(=O)C34CC5CC(CC(C5)C3)C4)n2)cc1,0.16 °C
10,CCOc1ccc(NC(=O)Nc2cc(C)ccc2F)cc1,2.42 °C (active)
11,COc1ccc(-c2cc(C(F)(F)F)nc(NCc3cccs3)n2)cc1OC,0.11 °C
12,COc1cc(CO)cc(Cl)c1OCc1cccc2ccccc12,0.21 °C
13,Cc1ccc(NC(=O)Nc2ccc(S(=O)(=O)Nc3ccccn3)cc2)cc1,2.37 °C (active)
14,CC(=O)Nc1cccc(C(=O)Nc2ccc(Cl)cc2)c1,-7.43 °C (inactive)
15,O=C(/C=C/c1ccc(F)cc1)Nc1ccncc1,0.57 °C
16,O=C(c1ccncc1)c1ccc(NC(=O)c2cccs2)cc1,0.05 °C
17,O=C(Nc1cccc(NC(=O)c2ccco2)c1)c1cccc(F)c1,1.39 °C (active)
18,C=CCSC1=N/C(=C\c2ccc(-c3cccc(Cl)c3)o2)C(=O)S1,0.63 °C
19,O=C(Nc1ccc(Cl)cn1)c1cccc(NC(=O)c2cccs2)c1,0.37 °C
20,O=C(NCCO)Nc1ccc(Cl)c(Cl)c1,0 °C (inactive)
21,NC(=O)c1cn(-c2ccccc2)nc1-c1cccc(Br)c1,-0.72 °C (inactive)
22,CCOc1ccccc1C1C(C#N)=C(N)Oc2cc(N(C)C)ccc21 (stereo not given),0.29 °C
